# A selection: hits, their analogues and other compounds. The true share with any hit is near 2.4%.
# D2 ag-1: agonists of human D2 dopamine receptor; P14416; HEK293 T-REx D2 cells, calcium flux agonist mode; activation, % at 2 µM; hit rate 0.53% among 340,000;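 active = activation over 3 SD above normal in the single-dose calcium agonist read, cut at about 30% in these data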
# Target sequence (P14416 whole entry, looked up): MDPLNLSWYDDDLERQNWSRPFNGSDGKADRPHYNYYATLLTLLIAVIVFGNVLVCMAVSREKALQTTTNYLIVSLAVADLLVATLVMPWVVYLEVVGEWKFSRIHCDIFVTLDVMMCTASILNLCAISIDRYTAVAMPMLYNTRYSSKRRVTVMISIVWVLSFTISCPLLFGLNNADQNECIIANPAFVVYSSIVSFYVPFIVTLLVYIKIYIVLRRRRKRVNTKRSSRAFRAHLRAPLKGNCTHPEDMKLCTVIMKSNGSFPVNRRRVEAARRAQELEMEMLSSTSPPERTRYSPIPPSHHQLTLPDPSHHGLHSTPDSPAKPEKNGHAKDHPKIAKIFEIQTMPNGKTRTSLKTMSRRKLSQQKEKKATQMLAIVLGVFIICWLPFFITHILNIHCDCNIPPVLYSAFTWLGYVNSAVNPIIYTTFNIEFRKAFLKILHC
#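 Agonism scored from kinetic calcium signal (1 read/sec, 180 s) following compound pin transfer, after a 10 s baseline. Cells: HEK293 Trex line expressing inducible D2 receptor coupled to calcium, dye-loaded after overnight culture at 30 C.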
# D2 PAM-1: D2 dopamine receptor (human) potentiation | P14416 | HEK293 T-REx D2, calcium flux, EC20 dopamine potentiation | potentiation, % at 10 µM | hit rate 0.34% among 340,000 | AID 485347;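 active = potentiation over 3 SD above the plate norm, cut at about 30% in these data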
#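 Primary screen. Calcium kinetics in induced HEK293 T-REx D2 cells: compound pre-addition 180 s, EC20 dopamine, 180 s more.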
# D2 ag-2: human D2 receptor agonism in beta-arrestin assay. DiscoveRx PathHunter D2 beta-arrestin, luminescence, 90 min; 100% = 57 uM dopamine signal. activation, % (no concentration beside the values). hit rate 0.084% among 360,000; in the data active = activation above about 40%; inconclusive = between about 15% and that limit
#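 DiscoveRx PathHunter D2 beta-arrestin cells (2,100/well) attached overnight, then compound-stimulated 90 min at 37 C in HBSS/10 mM HEPES/0.1% Tween-20 buffer; beta-galactosidase complementation read by luminescence after 1 h at ambient temperature. Dopamine 57 uM final (EC100) as control.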
# D2 antag: antagonizes the human D2 dopamine receptor; P14416; HEK293 TREx D2 cells, calcium flux, dopamine EC80; inhibition, % at 10 µM; hit rate 2% among 340,000; AID 485344; in the data active = inhibition above about 30%; inactive = below that, where a call was filed
#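 Tetracycline-induced HEK293 TREx cells expressing D2 receptor forced-coupled to calcium signalling, loaded with no-wash calcium dye. Compounds added and calcium flux read 180 s, then dopamine added at EC80 and read a further 180 s.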
# D2 PAM-2: human D2 receptor positive allosteric modulation | potentiation, % (concentration not given with the values) | DiscoveRx D2 beta-arrestin cells, luminescence, 90 min; 100% = 57 uM dopamine signal | P14416 | hit rate 0.23% among 360,000; in the data active = potentiation above about 50%; inconclusive = mostly about 30% to 49%
#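 PathHunter beta-arrestin assay in DiscoveRx D2 cells. Compounds were added with an EC20 of dopamine (50 nM final) for 90 min at 37 deg C. Luminescence was read 1 h after detection reagent, with 57 uM dopamine as the EC100 control.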
# Hits are given with their value; . = inactive; ? = inconclusive; / = no result given; ! = not confirmed by another sample.
SMILES,D2 ag-1,D2 PAM-1,D2 ag-2,D2 antag,D2 PAM-2
O=C(CC1SC(N2CCCCC2)=NC1=O)Nc1ccc(C(=O)O)cc1 (stereo not drawn),.,.,.,.,.
COc1ccc(/C=C\C(=O)NCC(=O)N/N=C/c2cccc(OC)c2O)cc1,.,.,.,.,.
COc1ccc(NC(=O)C2CCN(C(=O)Nc3ccccc3)CC2)cc1S(=O)(=O)N(C)C,.,.,.,77,.
CCCc1cc(=O)[nH]c(SC(C)C(=O)N2c3ccccc3CC2C)n1 (stereo not drawn),.,.,.,44,.
COc1ccccc1NC(=O)CN1CCN(CC(=O)Nc2ccc(F)cc2)CC1,.,.,.,.,.
OC1CCCCC1Sc1nc2ccccc2s1 (stereo not drawn),.,.,.,40,.
c1ccc(-c2cc3nc(NCC4CC4)nc(NCC4CCCCC4)c3s2)cc1,/,/,41,/,.
CCC(=O)Nc1cccc(C(=O)c2ccccc2)c1,.,31,.,.,.
COc1ccc(N(C(=O)COc2ccc(Br)cc2)S(=O)(=O)c2ccc(C)cc2)cc1,.,.,/,/,/
O=C(NCc1ccncc1)c1cn(-c2ccccc2)nc1-c1cccnc1,.,.,.,.,.
Cn1cc(S(=O)(=O)N2CCOCC2)cc1C(=O)Nc1ccc(Cl)c(C(F)(F)F)c1,.,.,/,/,/
[O-][n+]1onc2c3cc(-c4ccccc4)nnc3ccc21,.,.,.,.,52.7
CCOC(=O)c1cccc(NC(=O)c2oc3c(c2C)-c2nn(CC)cc2CC3)c1,.,.,/,/,/
Cc1cccc(-n2c3c(cc(-c4nc(-c5ccc(Cl)cc5)cs4)c2=O)C(=O)CC(C)(C)C3)c1,.,.,/,/,/
CCOC(=O)c1cc2c(=O)n3ccccc3nc2n(CCCOC)c1=NC(=O)C(C)(C)C,31.8,.,.,.,.
COc1ccccc1Nc1sc(C(=O)c2ccc3c(c2)OCO3)c(N)c1S(=O)(=O)c1ccccc1,.,.,/,/,/
Cc1ccc(NC(=O)c2cnn(-c3ccc(C)c(C)c3)c2C2CCN(C(=O)OC(C)(C)C)CC2)c(C)c1,.,.,/,/,/
O=C(O)CCCCCNS(=O)(=O)c1cccc2c1C(=O)c1ccccc1C2=O,.,.,.,.,76
Cc1ccc(NC(=O)CSCC#N)cc1,.,.,.,87,.
COc1cc2ccccc2cc1C(=O)OCC(=O)c1c(N)n(C)c(=O)n(C)c1=O,.,.,.,52,.
O=C1CCC(C(=O)OC(C(=O)Nc2cc(Cl)cc(Cl)c2)c2ccccc2)=NN1 (stereo not drawn),.,.,.,33,.
Cn1c(=O)c2[nH]c(-c3ccccc3Cl)c(O)c2n(C)c1=O,/,/,.,/,.
COc1ccc(NC(=O)c2ccc(-n3cncn3)c([N+](=O)[O-])c2)cc1OC,.,.,.,35.3,.
CN(C(=O)CN1C(=O)C2C3CC(C(Br)C3Br)C2C1=O)C1CCCCC1 (stereo not drawn),.,.,.,31,.
Cc1ccc(-c2cc(C(=O)N3CCN(S(=O)(=O)c4ccc(Br)s4)CC3)[nH]n2)c(C)c1,/,.,/,/,/
SMILES,D2 ag-1,D2 PAM-1,D2 ag-2,D2 antag,D2 PAM-2
Cc1cccc(NC(=O)Cn2nnc(C(=O)NCc3ccco3)c2N)c1,.,.,.,34,.
CSc1nsc2nc(=O)c(/C=C3\C(C)=Nc4ccc(C)cc43)c(N)n12,.,/,.,.,.
COc1cccc(/C=N/NC(=O)CNC(=O)/C=C\c2ccccc2)c1O,.,.,.,54,.
O=C(NCc1cccnc1)c1cn(-c2ccccc2)nc1-c1ccccc1,.,.,.,44,.
CC(C)C(=O)n1nc(-c2cccnc2)nc1NCc1ccc(F)cc1,.,46,.,.,.
O=C(Cn1c(=O)n(-c2ccc(Cl)cc2)c(=O)c2sc3ccccc3c21)NC1CCCC1,.,.,/,/,/
Cc1ccccc1CN1CCN(S(=O)(=O)c2ccc(F)cc2)CC1,.,.,.,.,.
Cc1nc(-c2ccc(Cl)cc2)sc1C1(C)CC(c2cccc(F)c2)=NO1 (stereo not drawn),.,.,.,30.5,.
Cc1nc2c(-c3ccc(Cl)cc3)c(C)[nH]n2c(=O)c1Cc1ccccc1,.,.,.,.,.
N#Cc1cccc(NC(=O)C2CCN(S(=O)(=O)c3ccc4[nH]c(=O)ccc4c3)CC2)c1,.,.,/,/,/
c1cnc2ccc(C(c3nnnn3C3CCCCC3)N3CCN(C4CCCCC4)CC3)cc2c1 (stereo not drawn),/,/,.,/,.
O=C(NC1CC2CCC(C1)N2Cc1ccccc1)c1ccccc1Cl (stereo not drawn),.,.,.,75,.
CC1=Nc2ccccc2/C1=C\c1sc(Nc2ccc(C)cc2)nc1O,.,.,.,61,.
O=C(Cc1cccc(NC(=O)C2CCN(C(=O)C3CCC3)CC2)c1)Nc1cccc(C(=O)N2CCCCC2)c1,/,/,.,/,.
Cc1ccc(C(=O)OCc2nnc(-c3ccccc3)o2)o1,.,32,.,.,.
Clc1ccc(SCCOCCN2CCCCC2)cc1,.,.,.,.,.
CC(=O)NS(=O)(=O)c1ccc(NC(=O)c2cc(-c3cccs3)nc3ccccc23)cc1,37,.,.,.,.
Cc1oc(-c2ccccc2F)nc1CS(=O)(=O)CC(=O)NCCCN1CCN(C)CC1,.,.,.,.,.
O=C(CCC1N=C2c3ccccc3N=C(SCc3ccc(Cl)cc3)N2C1=O)NC1CCCCC1 (stereo not drawn),.,.,/,/,/
O=C1C=C(c2ccccc2)OC2(CCCC2)O1,.,38,.,.,.
O=C(CCc1nnc2n(Cc3ccc(F)cc3)c(=O)c3ccccc3n12)NCCN1CCOCC1,.,.,.,.,.
COc1cc2c(cc1OC)CN(CC(=O)NC(=O)NCc1ccccc1)CC2,.,.,.,.,.
CCN1CCN(CCn2c(=S)[nH]c3ccccc3c2=O)CC1,.,.,.,.,.
Cn1c(C(=O)Nc2ccc(OC(F)(F)F)cc2)cc2c(=O)n3ccccc3nc21,.,.,/,/,/
CCN(C1CCCCC1)S(=O)(=O)c1ccc(S(=O)(=O)N2CCN(CCC#N)CC2)cc1,.,.,.,37.6,.
SMILES,D2 ag-1,D2 PAM-1,D2 ag-2,D2 antag,D2 PAM-2
COC(=O)c1c(NC(=O)C(=O)NCC2CCCO2)sc2c1CC(C)(C)OC2 (stereo not drawn),.,.,.,36.4,.
O=C(NC(Cc1ccc2c(c1)OCO2)C(=O)N1CCCC1C(=O)O)c1ccccc1 (stereo not drawn),.,.,.,34,.
Cc1ccc(OCC(=O)Nc2ccc(S(=O)(=O)Nc3ncccn3)cc2)c(C(C)(C)C)c1,/,.,/,/,/
COc1ccc(OCc2cc(C(=O)N3CCCC(CO)C3)no2)c2ccccc12 (stereo not drawn),.,.,.,.,74
Cc1cccc(NC(=S)N(CCCN2CCOCC2)Cc2ccccn2)c1,.,.,.,40,.
O=[N+]([O-])c1cc(-c2nc3nc4ccccc4nc3n2CCc2ccccc2)cc([N+](=O)[O-])c1,.,.,.,67,.
Cc1cc(O)c(CN2CCN(c3ccc(F)cc3)CC2)c2oc(=O)cc(C)c12,/,.,/,/,/
CC(=O)N1CCc2cc(S(=O)(=O)NC(CC(C)C)C(=O)NCCc3ccccc3)ccc21 (stereo not drawn),.,.,/,/,/
CC(C)Cn1c(N)c(C(=O)COC(=O)c2c(F)cccc2F)c(=O)n(C)c1=O,.,.,.,45,.
